Measurements taken from PubChem BioAssay (EPA / NIEHS).
Inconclusive results are not listed. The source made the active and inactive calls. The calls were made as follows, unless noted: active = hit-call score of the fitted dose curve at least 0.9, where 1 is the maximum; inactive = score below 0.9.

Legend:
[1] = target: human Retinoid X Receptor beta (RXRb), RXRB (gene 6257) (UniProt P28702); assay: ATG_RXRb_TRANS: Attagene TRANS-FACTORIAL HepG2 Assay for human Retinoid X Receptor beta (RXRb) (AID 2283013; active = hit-call score of the fitted dose curve at least 0.9, where 1 is the maximum)
Sequence of human Retinoid X Receptor beta (RXRb), RXRB (gene 6257) (P28702 whole entry, looked up, the tested form may be a part): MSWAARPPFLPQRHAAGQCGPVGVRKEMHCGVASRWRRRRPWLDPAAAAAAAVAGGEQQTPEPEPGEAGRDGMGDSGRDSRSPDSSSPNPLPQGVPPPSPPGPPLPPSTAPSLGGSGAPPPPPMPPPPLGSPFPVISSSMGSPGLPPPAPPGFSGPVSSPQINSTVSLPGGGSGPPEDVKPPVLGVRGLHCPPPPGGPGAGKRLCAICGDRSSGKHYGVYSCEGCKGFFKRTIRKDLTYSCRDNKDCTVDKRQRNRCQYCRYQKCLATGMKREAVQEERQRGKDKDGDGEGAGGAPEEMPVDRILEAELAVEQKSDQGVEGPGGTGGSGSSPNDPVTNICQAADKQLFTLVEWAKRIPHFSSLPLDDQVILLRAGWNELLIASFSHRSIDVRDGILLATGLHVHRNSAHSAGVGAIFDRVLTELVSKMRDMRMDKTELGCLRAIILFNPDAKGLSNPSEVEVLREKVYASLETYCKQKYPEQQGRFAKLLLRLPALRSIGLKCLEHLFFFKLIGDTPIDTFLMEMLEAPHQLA
Outline: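 Chimeric receptor-Gal4 activity was assessed in transiently transfected human HepG2 cells after 24 h exposure. Transcripts from GAL4-UAS reporters were quantified by fluorescent RT-PCR and capillary electrophoresis, with DMSO as negative control and baseline.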

[2] = read-out: E-selectin (Homo sapiens) (UniProt P16581); assay: BSK_3C_Eselectin: BioMAP Diversity Plus: 3C Assay for Eselectin Biomarker Activity (AID 2283015); details: primary human endothelial cells (HUVEC); actives raise or lower the signal
Outline: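 HUVEC, 3C stimulation; compound exposure 24 h; E-selectin by ELISA; gain- or loss-of-signal fitted bidirectionally vs DMSO baseline.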

[3] = read-out: Interleukin-1 alpha (IL1a), IL1A (gene 3552); assay: BSK_BE3C_IL1a: BioMAP Diversity Plus: BE3C Assay for Interleukin-1 alpha (IL1a) Biomarker Activity (AID 2283016); details: primary human bronchial epithelial cells; actives raise or lower the signal
Outline: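 Signal from IL-1a ELISA, taken 24 h after chemical dosing of human bronchial epithelial cells, is compared with DMSO as baseline using bidirectional curve fitting.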

[4] = read-out: Monocyte Chemoattractant Protein-1 (MCP1), CCL2 (gene 6347); assay: BSK_3C_MCP1: BioMAP Diversity Plus: 3C Assay for Monocyte Chemoattractant Protein-1 (MCP1) Biomarker Activity (AID 2283017); details: primary human endothelial cells (HUVEC); actives raise or lower the signal
Outline: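 HUVEC, 3C system; 24 h chemical exposure; MCP-1 by ELISA; bidirectional curve fit vs DMSO baseline.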

[5] = read-out: Monocyte Chemoattractant Protein-1 (MCP1), CCL2 (gene 6347); assay: BSK_4H_MCP1: BioMAP Diversity Plus: 4H Assay for Monocyte Chemoattractant Protein-1 (MCP1) Biomarker Activity (AID 2283018); details: primary human endothelial cells (HUVEC); actives raise or lower the signal
Outline: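 Endothelial cells from umbilical vein were treated with test chemical, then after 24 h MCP-1 levels were quantified by ELISA; endpoint values came from bidirectional fitting with DMSO as baseline of activity.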

[6] = read-out: Human Leukocyte Antigen - DR isotype (HLADR), HLA-DRA (gene 3122); assay: BSK_3C_HLADR: BioMAP Diversity Plus: 3C Assay for Human Leukocyte Antigen - DR isotype (HLADR) Biomarker Activity (AID 2283019); details: primary human endothelial cells (HUVEC); actives raise or lower the signal
Outline: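 HUVEC, 3C stimulation, 24 h post-dose; HLA-DR by ELISA; bidirectional curve fit vs DMSO baseline; gain or loss of signal scored.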

[7] = read-out: Interleukin-8 (IL8), CXCL8 (gene 3576); assay: BSK_3C_IL8: BioMAP Diversity Plus: 3C Assay for Interleukin-8 (IL8) Biomarker Activity (AID 2283020); details: primary human endothelial cells (HUVEC); actives raise or lower the signal
Outline: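 Endothelial primary cells of human umbilical vein origin are dosed with chemical; after 24 h the IL-8 biomarker is measured by ELISA, and concentration–response is fitted in both directions versus DMSO.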

[8] = read-out: Monokine induced gamma interferon (MIG), CXCL9 (gene 4283); assay: BSK_3C_MIG: BioMAP Diversity Plus: 3C Assay for Monokine induced gamma interferon (MIG) Biomarker Activity (AID 2283021); details: primary human endothelial cells (HUVEC); actives raise or lower the signal
Outline: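 Endothelial primary cells (human umbilical vein) are dosed with test chemical in the 3C system. MIG levels are measured by ELISA at 24 h and fitted in both directions relative to DMSO.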

[9] = target: human Vitamin D Receptor (VDR), VDR (gene 7421) (UniProt P11473); assay: ATG_VDR_TRANS: Attagene TRANS-FACTORIAL HepG2 Assay for human Vitamin D Receptor (VDR) (AID 2283022; active = hit-call score of the fitted dose curve at least 0.9, where 1 is the maximum)
Sequence of human Vitamin D Receptor (VDR), VDR (gene 7421) (P11473 whole entry, looked up, the tested form may be a part): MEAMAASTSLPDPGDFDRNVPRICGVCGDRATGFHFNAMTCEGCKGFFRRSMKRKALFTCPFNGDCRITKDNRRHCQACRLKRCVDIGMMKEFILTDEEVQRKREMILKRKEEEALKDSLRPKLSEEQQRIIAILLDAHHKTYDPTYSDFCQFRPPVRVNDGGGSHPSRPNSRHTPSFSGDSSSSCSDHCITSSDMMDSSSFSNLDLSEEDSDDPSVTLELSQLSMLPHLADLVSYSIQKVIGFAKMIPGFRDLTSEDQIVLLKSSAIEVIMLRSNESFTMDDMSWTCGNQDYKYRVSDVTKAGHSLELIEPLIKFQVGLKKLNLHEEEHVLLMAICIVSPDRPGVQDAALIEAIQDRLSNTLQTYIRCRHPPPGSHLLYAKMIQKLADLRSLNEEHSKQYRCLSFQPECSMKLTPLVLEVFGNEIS
Outline: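 RT-PCR/capillary electrophoresis read-out of reporter mRNA induction in transiently transfected HepG2; 24 h dosing; chimeric NR-Gal4 (TRANS format); gain-of-signal fit against DMSO baseline.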

[10] = BSK_3C_SRB: Viability Assessment in the BioMAP Diversity Plus: 3C Assay (AID 2283023); details: primary human endothelial cells (HUVEC);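 also: fitted both ways against DMSO so a hit may be signal rise or drop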
Outline: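 HUVEC, 24 h post-dose; 10% TCA fix, 0.1% SRB stain, A560 nm. Bidirectional curve fit vs DMSO negative control.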

[11] = read-out: Matrix Metallopeptidase 1 (MMP1), MMP1 (gene 4312); assay: BSK_BE3C_MMP1: BioMAP Diversity Plus: BE3C Assay for Matrix Metallopeptidase 1 (MMP1) Biomarker Activity (AID 2283024); details: primary human bronchial epithelial cells; actives raise or lower the signal
Outline: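 MMP1 signal, measured by ELISA after a 24 h chemical exposure of human primary bronchial epithelial cells, is analysed with bidirectional fitting using DMSO as negative control.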

[12] = BSK_3C_Vis: BioMAP Diversity Plus: 3C Assay for Morphology Visualization (AID 2283025); details: primary human endothelial cells (HUVEC);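 also: fitted both ways so gain or loss versus DMSO counts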
Outline: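 Morphology read by light microscopy serves as a background control for the multiplexed 3C assay in human umbilical vein endothelial cells, taken 24 h after dosing, with DMSO as the negative control and bidirectional curve fitting.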

[13] = read-out: Pselectin, SELP (gene 6403); assay: BSK_4H_Pselectin: BioMAP Diversity Plus: 4H Assay for Pselectin Biomarker Activity (AID 2283026); details: primary human endothelial cells (HUVEC); actives raise or lower the signal
Outline: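 Endothelial primary cells (human umbilical vein) are dosed, incubated 24 h, and assayed for surface P-selectin by ELISA; responses in either direction are fitted relative to the DMSO negative control.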

[14] = BSK_4H_SRB: Viability Assessment in the BioMAP Diversity Plus: 4H Assay (AID 2283027); details: primary human endothelial cells (HUVEC);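 also: cells exposed to compound for 24 h before staining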;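 as to AC50: curves fitted both ways versus DMSO so AC50 may be loss or gain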
Outline: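 HUVEC, 24 h post-dose; 10% TCA fix, 0.1% SRB stain, A560 nm. Total protein = overt cytotoxicity, parallel to biomarker read. Bidirectional fit vs DMSO baseline.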

[15] = read-out: Thrombomodulin, THBD (gene 7056); assay: BSK_3C_Thrombomodulin: BioMAP Diversity Plus: 3C Assay for Thrombomodulin Biomarker Activity (AID 2283029); details: primary human endothelial cells (HUVEC); actives raise or lower the signal
Outline: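 Endothelial cells from umbilical vein are dosed with test chemical and incubated 24 h. Thrombomodulin is then quantified by ELISA, with DMSO serving as negative control and activity baseline.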

[16] = read-out: Urokinase-type plasminogen activator receptor (uPAR), PLAUR (gene 5329); assay: BSK_4H_uPAR: BioMAP Diversity Plus: 4H Assay for Urokinase-type plasminogen activator receptor (uPAR) Biomarker Activity (AID 2283030); details: primary human endothelial cells (HUVEC); actives raise or lower the signal
Outline: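 HUVEC, 24 h post-dose; uPAR by ELISA; bidirectional fit vs DMSO baseline.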

[17] = target: human RAR-related Orphan Receptor gamma (RORg), RORC (gene 6097) (UniProt P51449); assay: ATG_RORg_TRANS: Attagene TRANS-FACTORIAL HepG2 Assay for human RAR-related Orphan Receptor gamma (RORg) (AID 2283011; active = hit-call score of the fitted dose curve at least 0.9, where 1 is the maximum)
Sequence of human RAR-related Orphan Receptor gamma (RORg), RORC (gene 6097) (P51449 whole entry, looked up, the tested form may be a part): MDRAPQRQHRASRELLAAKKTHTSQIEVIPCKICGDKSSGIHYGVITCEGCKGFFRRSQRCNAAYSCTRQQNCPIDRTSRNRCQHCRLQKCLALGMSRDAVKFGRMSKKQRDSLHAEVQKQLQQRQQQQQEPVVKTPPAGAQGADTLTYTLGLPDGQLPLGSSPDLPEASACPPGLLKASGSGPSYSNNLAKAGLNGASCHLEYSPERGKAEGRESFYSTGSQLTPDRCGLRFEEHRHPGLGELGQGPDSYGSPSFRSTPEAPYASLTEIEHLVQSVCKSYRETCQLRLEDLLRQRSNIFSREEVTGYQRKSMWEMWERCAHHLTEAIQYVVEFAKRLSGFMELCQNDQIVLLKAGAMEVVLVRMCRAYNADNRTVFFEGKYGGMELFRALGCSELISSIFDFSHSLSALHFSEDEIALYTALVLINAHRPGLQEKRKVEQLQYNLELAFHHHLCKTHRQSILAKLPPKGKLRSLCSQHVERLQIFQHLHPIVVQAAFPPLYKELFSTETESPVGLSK
Outline: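 Transient MRTU transfection of HepG2 (TRANS format, exogenous NR-Gal4 chimera). 24 h dosing. Total RNA → oligo(dT) RT → PCR → 6-FAM labelling → HpaI cut → CE. Gain vs DMSO.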

[18] = target: Retinoic acid receptor RXR-alpha (Homo sapiens) (UniProt P19793); assay: ATG_RXRa_TRANS: Attagene TRANS-FACTORIAL HepG2 Assay for human Retinoid X Receptor alpha (RXRa) (AID 2283012; active = hit-call score of the fitted dose curve at least 0.9, where 1 is the maximum)
Sequence of Retinoic acid receptor RXR-alpha (Homo sapiens) (P19793 whole entry, looked up, the tested form may be a part): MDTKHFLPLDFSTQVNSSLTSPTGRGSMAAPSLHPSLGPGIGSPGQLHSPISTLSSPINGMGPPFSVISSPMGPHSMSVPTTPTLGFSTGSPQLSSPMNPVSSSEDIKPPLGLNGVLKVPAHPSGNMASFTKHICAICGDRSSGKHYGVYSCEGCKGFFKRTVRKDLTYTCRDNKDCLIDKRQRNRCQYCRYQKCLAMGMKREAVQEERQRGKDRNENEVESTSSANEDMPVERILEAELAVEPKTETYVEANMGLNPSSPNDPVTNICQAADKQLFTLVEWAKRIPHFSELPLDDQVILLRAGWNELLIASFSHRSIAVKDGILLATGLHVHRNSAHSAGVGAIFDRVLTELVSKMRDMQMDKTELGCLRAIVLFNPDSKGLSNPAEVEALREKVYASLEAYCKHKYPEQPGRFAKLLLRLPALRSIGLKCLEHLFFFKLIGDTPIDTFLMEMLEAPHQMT
Outline: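 Measures exogenous chimeric NR-GAL4 activity in transfected HepG2 liver cells after 24 h of dosing. Induced reporter mRNA was detected by RT-PCR with capillary electrophoresis, and gain of signal was analysed against DMSO.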

[19] = BSK_BE3C_SRB: Viability Assessment in the BioMAP Diversity Plus: BE3C Assay (AID 2283028); details: primary human bronchial epithelial cells;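 as to AC50: fitted both ways so AC50 may mark signal gain or loss versus DMSO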
Outline: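 Primary human bronchial epithelium; chemical dosing, 24 h; 10% TCA fix, 0.1% SRB stain, A560; bidirectional fit vs DMSO baseline.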

[20] = target: human Thyroid Receptor alpha (THRa1), THRA (gene 7067) (UniProt P10827); assay: ATG_THRa1_TRANS: Attagene TRANS-FACTORIAL HepG2 Assay for human Thyroid Receptor alpha (THRa1) (AID 2283014; active = hit-call score of the fitted dose curve at least 0.9, where 1 is the maximum)
Sequence of human Thyroid Receptor alpha (THRa1), THRA (gene 7067) (P10827 whole entry, looked up, the tested form may be a part): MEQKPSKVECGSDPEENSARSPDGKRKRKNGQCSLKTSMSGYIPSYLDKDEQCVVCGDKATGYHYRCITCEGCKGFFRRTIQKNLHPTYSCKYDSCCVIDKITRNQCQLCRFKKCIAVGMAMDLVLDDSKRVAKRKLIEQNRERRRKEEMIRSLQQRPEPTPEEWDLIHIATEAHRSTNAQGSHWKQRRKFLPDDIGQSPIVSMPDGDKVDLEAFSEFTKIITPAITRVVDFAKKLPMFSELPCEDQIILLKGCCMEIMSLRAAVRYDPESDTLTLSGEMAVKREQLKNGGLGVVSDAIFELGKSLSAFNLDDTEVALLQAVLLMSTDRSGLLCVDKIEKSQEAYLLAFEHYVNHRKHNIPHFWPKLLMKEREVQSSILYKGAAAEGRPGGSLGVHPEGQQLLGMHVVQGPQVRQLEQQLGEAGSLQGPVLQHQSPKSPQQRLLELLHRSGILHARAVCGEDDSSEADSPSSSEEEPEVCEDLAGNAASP
Outline: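 Transient HepG2 transfection, NR-Gal4 chimera driving GAL4-UAS reporters; 24 h compound exposure; total RNA, oligo(dT) RT, PCR, fluorescent primer extension, capillary electrophoresis. Upward direction vs DMSO control.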

Measured: AC50

Sequence of E-selectin (Homo sapiens) (P16581 whole entry, looked up): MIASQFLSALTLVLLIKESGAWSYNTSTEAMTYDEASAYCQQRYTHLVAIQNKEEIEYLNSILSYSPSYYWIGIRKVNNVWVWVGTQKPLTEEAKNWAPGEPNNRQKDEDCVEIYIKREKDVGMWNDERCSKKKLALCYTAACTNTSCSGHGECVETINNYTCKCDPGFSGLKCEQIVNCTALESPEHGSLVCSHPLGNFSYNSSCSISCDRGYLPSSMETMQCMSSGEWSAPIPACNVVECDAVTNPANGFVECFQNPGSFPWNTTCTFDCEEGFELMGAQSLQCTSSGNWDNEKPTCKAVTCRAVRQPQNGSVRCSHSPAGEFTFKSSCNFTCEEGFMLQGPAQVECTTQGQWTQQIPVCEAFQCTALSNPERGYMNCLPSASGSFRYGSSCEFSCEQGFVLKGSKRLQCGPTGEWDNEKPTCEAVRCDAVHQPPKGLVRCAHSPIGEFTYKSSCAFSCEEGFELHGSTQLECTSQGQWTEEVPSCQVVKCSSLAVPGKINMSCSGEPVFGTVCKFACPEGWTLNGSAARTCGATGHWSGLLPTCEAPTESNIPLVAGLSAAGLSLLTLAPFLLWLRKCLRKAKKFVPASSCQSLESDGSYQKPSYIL

Cc1c(F)c(F)c(COC(=O)C2C(/C=C(\Cl)C(F)(F)F)C2(C)C)c(F)c1F (stereo not drawn)
active: [2] 12 µM | [6] 14.8 µM | [10] 13.7 µM | [12] 9.8 µM
not listed: [17] | [18] | [19] | [20]
inactive: all other assays above

COP(N)(=O)SC (stereo not drawn)
not listed: [9] | [20]
inactive: all other assays above

CC1=C(C(=O)Nc2ccccc2)SCCO1
active: [6] 10.6 µM
not listed: [17] | [18]
inactive: all other assays above

Cc1cc(Cl)ccc1OCC(=O)O
not listed: [1] | [9] | [18]
inactive: all other assays above

COP(=S)(OC)Oc1nc(Cl)c(Cl)cc1Cl
active: [2] 35.2 µM | [10] 20 µM | [12] 39 µM | [13] 20 µM
not listed: [9] | [17] | [20]
inactive: all other assays above

C=CCC1=C(C)[C@@H](OC(=O)[C@@H]2[C@@H](C=C(C)C)C2(C)C)CC1=O
active: [2] 31.2 µM | [4] 32 µM | [5] 23.4 µM | [6] 34.4 µM | [7] 35.4 µM | [10] 25.8 µM | [12] 13.7 µM | [13] 31.6 µM | [14] 30.2 µM | [19] 18.8 µM
inactive: [18] | [3] | [8] | [9] | [11] | [15] | [16]
